Experimental findings from PubChem BioAssay (NCI) are described below.

SMILES strings stand for the structures. Compounds without any hit were thinned out: in the full panel of roughly 83,000, 20% have a hit.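 Assay: single dose, 48 h. Readout: percent growth (0 = no net growth; negative = cell death). Active: <10.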 The source made the active and inactive calls.

For this assay, the system named is MCF7 breast. In words: NCI-60 one-dose screen, 48 h (100 = growth as untreated, 0 = no growth, -100 = all killed). The conditions noted are these: 10 µM unless noted.
In the case of `CCN1C(=O)N(CC)C2C1NN=c1s/c(=C\c3cc4ccccc4[nH]3)c(=O)n12` (centres undefined), the growth was 3.88% (active).
To `CCN(CC)CCCNCc1cc(-c2ccccc2)nc2cc(Cl)ccc12` belongs 23% (inactive).
To `CC[C@H](CC[C@@H](C)[C@H]1CC[C@H]2[C@@H]3CC[C@@H]4CC(=O)/C(=C\c5ccncc5)C[C@]4(C)[C@H]3CC[C@]12C)C(C)C` belongs 95.7% (inactive); to `CCN(CC)c1ccc(/C=N\NC(=O)c2cccc(Nc3ccnc(C(F)(F)F)c3)c2)c(O)c1`, 16.1% (inactive); to `Cc1cscc(C)c1=S`, 59.4% (inactive).
As to `COC(=O)/C=C1/SC(=Nc2cccc(Cl)c2)N(CCc2c[nH]c3ccc(O)cc23)C1=O`, the growth was 15.9% (inactive).
`O=C(CCCCCCCCC(=O)N/N=C\c1cc(Cl)ccc1O)N/N=C\c1cc(Cl)ccc1O`: the growth is 20% (inactive).
On to `COc1ccc(/C=C/C(=O)c2cc3c(N)c(C(=O)Nc4ccc(OC)cc4)sc3nc2C)cc1`, for which the growth is 14.3% (inactive).
To `CCCCCCOC(=O)CC1=C(C)/C(=C/c2[nH]c(-c3ccc[nH]3)cc2OC)N=C1C` belongs -24.1% (active).
For the compound `Cc1ccc(O)c(NC(=O)c2ccc(CNc3ccnc(C(F)(F)F)c3)cc2)c1`, the growth is 37.6% (inactive).
For the compound `O=C1/C(=C/c2ccc(Br)cc2)COc2ccc(O)c(O)c21`, the growth was 4.13% (active).
To `O=C(/C=C/C12c3ccccc3C(c3ccccc31)C1C(=O)NC(=O)C12)c1ccc(F)cc1` (centres undefined) belongs 11.8% (inactive); to `Cc1ccc(C)c2c1C(O)(C#Cc1ccccc1)c1ccccc1C2(O)C#Cc1ccccc1` (centres undefined), 28.9% (inactive); to `C(/C=C/c1ccccc1)=Nc1ccc(CCc2ccc(N=C/C=C/c3ccccc3)cc2)cc1`, 69.2% (inactive).
To `O=C(Cn1nnc2ccccc21)Nc1ccc(-c2nc3ccccc3s2)cc1` belongs 28.9% (inactive); to `CCCCCCCC/C=C\CCCCCCCCOc1ccc(CC(=O)NCC[N+](C)(C)C)cc1`, 73.7% (inactive).
Regarding `COc1cc(/C=C2\CN(S(=O)(=O)c3ccc(C)cc3)C/C(=C\c3cc(CN4CCCCC4)c(O)c(OC)c3)C2=O)cc(CN2CCCCC2)c1O`, the growth was -74.4% (active).
Regarding `Cc1ncc(C(=O)Nc2ccc(CN3CCN(C)CC3)c(C(F)(F)F)c2)cc1C#Cc1cnc(N)c2ccncc12`, the growth was -72% (active).
In the case of `COc1cc(C2=NN(C(C)=O)C(c3ccc(N(C)C)cc3)C2)cc(OC)c1OC` (centres undefined), the growth is 93.1% (inactive).
Regarding `COC1=CC(c2ccc[nH]2)=N/C1=C\c1[nH]c(C)c(CC(=O)OCc2ccccc2)c1C`, the growth was 4.14% (active).
For `CCOC(=O)CSc1nc2sc3c(c2c(=O)n1-c1ccc([N+](=O)[O-])cc1)CCCCC3` the value was 76.2% (inactive); for `CN(C)c1ccc(C(=NO)c2ccc(N(C)C)cc2)cc1`, 32.6% (inactive); for `Cc1ccc(C(=O)c2ccc(CC(=O)N/N=C/c3ccc(O)cc3O)n2C)cc1`, 39.2% (inactive).
To `N#C/C(=C\c1ccc(Br)cc1)c1cc2ccccc2[nH]1` belongs 62.2% (inactive); to `COc1ccc(-c2cn(-c3ccc(Cl)cc3)c(SCC(=O)c3ccc([N+](=O)[O-])cc3)n2)cc1`, 82.4% (inactive).
With `COc1ccc(Cc2nnc(Nc3nc4ccccc4s3)s2)cc1`, the growth was 105% (inactive).
As to `CCOC(=O)c1ccc2c(c1)c1c(C)c3ccncc3c(C)c1n2C`, the growth is 1.8% (active).
Turning to `Cc1nc2sc(C(=O)Nc3cccc(Cl)c3)c(N)c2cc1C(O)c1ccccc1` (centres undefined), the growth is 21.9% (inactive).
For the compound `COc1ccc(C2CC(c3ccc(Nc4nc(Nc5ccc(F)cc5)nc(Nc5ccc(F)cc5)n4)cc3)=NN2C(C)=O)cc1` (centres undefined), the growth is 98.9% (inactive).
Regarding `N#Cc1c(NC(=O)c2cccs2)[n+]([O-])c2ccc(Cl)cc2[n+]1[O-]`, the growth is 101% (inactive).
`CC(C)(C)c1cc(C=Nc2cccc(C(F)(F)F)c2)c(O)c(C(C)(C)C)c1`: the growth is 97.7% (inactive).
Consider `N=c1sc(Cc2cc(Cl)ccc2Cl)cn1CC(=O)c1ccccc1`, for which the growth is 32.3% (inactive).
In the case of `COc1ccc(Nc2ncc(C(N)=O)c(NCCCNC(=O)C3CCC3)n2)cc1`, the growth is 64% (inactive).
For `Cc1nn(-c2ccccc2)c(/N=C/N(C)C)c1/C=C/C(=O)c1ccc(Cl)cc1`, the growth is 85.9% (inactive).
To `COc1ccc2cc(-c3ccc(-c4ccc(C(=N)N)s4)s3)ccc2c1` belongs -60.9% (active); to `O=C1c2cccnc2C(=O)c2c1c(C(=O)OCCCN1CCCCC1)c1ccccn21`, -42% (active).
As to `O[C@@H](c1cc(C(F)(F)F)nc2c(C(F)(F)F)cccc12)[C@H]1CCCCN1`, the growth was 36.3% (inactive).
Take `Cc1[nH]c(/C=C/C(=O)c2ccc(C(F)(F)F)c(F)c2)c(C)c1C(=O)NCC(C)C`: the growth was 86% (inactive).
With `CCCCCCCCn1ccc2cc(NC(=O)Cn3cc(CN4CCCCCC4)nn3)ccc21`, the growth was -23.2% (active).
